Assay results taken from the supplement of paper PMC10849652.
The full data set covers some 8,800 targets. This sample favours those with a hit. About 0.5% of all pairs of compound and target were hits.

Key:
Assay in all cases: log2 fold change, soluble protein after heating vs DMSO (PISA); higher = thermal stabilisation; K562 lysate, 10 uM; active = over 0.2 and 3.5 SD of the protein, either way, in both replicates (recomputed)
[1] = compound: CN1CC[C@H](c2c(O)cc(O)c3c(=O)cc(-c4ccccc4Cl)oc23)[C@H](O)C1 [alvocidib]
Method in brief: (§1)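 Dounce homogenisation of K562 pellets in PBS pH 7.4 with 1 mM MgCl2 produced a crude extract, used at 1 mg/mL protein. Exposure to 10 μM compound lasted 30 min, and aliquots were then heated for 3 min across 48°C-58°C, pooled and brought to 0.5% NP-40 at 4°C. The supernatant after 21,000xg for 90 min was quantified by TMTpro 16plex LC-MS/MS with channel sums equalised. Duplicate values are given as log-two fold change in thermal stability relative to solvent controls.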

[2] = compound: CNC(=O)C1=CC=CC=C1NC2=NC(=NC=C2Cl)NC3=C(C=C(C=C3)N4CCOCC4)OC
Method in brief: as §1

[3] = compound: CNC(=O)c1ccc(Nc2ncc(C(F)(F)F)c(NCc3nccnc3N(C)S(C)(=O)=O)n2)cc1 [defactinib]
Method in brief: as §1

[4] = compound: CNc1nc(-c2ccc3c(N)n[nH]c3c2)cc(N2C[C@@H](C(=O)NC3CCCCC3)CC[C@H]2C)n1
Method in brief: as §1

[5] = compound: COC(=O)N[C@@H](C)CNc1nccc(-c2cn(C(C)C)nc2-c2cc(Cl)cc(NS(C)(=O)=O)c2F)n1 [encorafenib]
Method in brief: as §1

[6] = compound: COC(=O)[C@H](CCSC)NC(=O)C1=C(C=C(C=C1)NC[C@H](CS)N)C2=CC=CC=C2
Method in brief: as §1

[7] = compound: COc1cc2nc(-c3cc(F)ccc3O)nc(N[C@@H]3CNC[C@H]3C(C)(C)O)c2cc1OC
Method in brief: as §1

[8] = compound: CN1CCc2c(c3ccccc3n2Cc2ccc(C(=O)NO)cc2)C1 [Tubastatin A]
Method in brief: as §1

[9] = compound: COc1cc(Nc2ncc3c(n2)-c2ccc(Cl)cc2C(c2c(F)cccc2OC)=NC3)ccc1C(=O)O [alisertib]
Method in brief: as §1

[10] = compound: COc1cc2ncnc(Nc3ccc(F)c(Cl)c3)c2cc1OCCCN1CCOCC1 [gefitinib]
Method in brief: as §1

Measured: log2 fold change

LSM11 (UniProt P83369)
UniProt P83369, sequence (P83369 whole entry, looked up): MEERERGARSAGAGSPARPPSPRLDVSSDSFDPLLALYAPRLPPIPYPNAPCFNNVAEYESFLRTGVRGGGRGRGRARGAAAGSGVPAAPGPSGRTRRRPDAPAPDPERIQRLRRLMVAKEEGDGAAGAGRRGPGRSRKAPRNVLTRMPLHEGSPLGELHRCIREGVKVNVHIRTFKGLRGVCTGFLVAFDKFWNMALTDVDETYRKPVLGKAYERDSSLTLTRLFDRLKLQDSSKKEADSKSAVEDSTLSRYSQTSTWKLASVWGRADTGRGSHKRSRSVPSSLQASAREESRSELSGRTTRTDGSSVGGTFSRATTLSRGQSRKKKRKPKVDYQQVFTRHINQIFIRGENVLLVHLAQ
inactive: [1] 0.134 | [2] -0.15 | [3] -0.119 | [4] 0.009 | [5] 0.082 | [6] 0.041

KIF18B (UniProt Q86Y91)
UniProt Q86Y91, sequence (Q86Y91 whole entry, looked up): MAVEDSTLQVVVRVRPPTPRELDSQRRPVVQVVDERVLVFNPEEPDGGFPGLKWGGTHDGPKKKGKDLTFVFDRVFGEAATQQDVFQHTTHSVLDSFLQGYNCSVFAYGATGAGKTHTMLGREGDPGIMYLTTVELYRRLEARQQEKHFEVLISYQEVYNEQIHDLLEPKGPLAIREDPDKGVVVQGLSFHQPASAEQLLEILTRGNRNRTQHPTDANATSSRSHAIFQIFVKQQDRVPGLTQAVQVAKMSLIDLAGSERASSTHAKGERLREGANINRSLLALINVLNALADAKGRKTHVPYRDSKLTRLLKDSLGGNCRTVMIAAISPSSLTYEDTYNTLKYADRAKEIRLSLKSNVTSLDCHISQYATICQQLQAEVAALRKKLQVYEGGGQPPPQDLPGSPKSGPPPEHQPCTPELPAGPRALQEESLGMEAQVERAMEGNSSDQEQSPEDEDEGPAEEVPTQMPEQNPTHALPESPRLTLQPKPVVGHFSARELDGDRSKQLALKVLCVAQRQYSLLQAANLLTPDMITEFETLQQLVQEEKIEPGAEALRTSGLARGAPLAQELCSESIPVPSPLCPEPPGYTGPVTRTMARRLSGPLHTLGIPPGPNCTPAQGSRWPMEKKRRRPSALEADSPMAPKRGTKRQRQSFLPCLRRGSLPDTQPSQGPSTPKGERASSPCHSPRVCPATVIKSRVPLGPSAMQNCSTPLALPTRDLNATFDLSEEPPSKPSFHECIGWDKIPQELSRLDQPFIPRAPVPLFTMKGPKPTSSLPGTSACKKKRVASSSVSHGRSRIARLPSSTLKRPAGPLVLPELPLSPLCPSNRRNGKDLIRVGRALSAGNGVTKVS
inactive: [4] -0.067 | [5] -0.159 | [6] -0.04 | [7] 0.046

LRRC7 (UniProt Q96NW7)
UniProt Q96NW7, sequence (Q96NW7 whole entry, looked up): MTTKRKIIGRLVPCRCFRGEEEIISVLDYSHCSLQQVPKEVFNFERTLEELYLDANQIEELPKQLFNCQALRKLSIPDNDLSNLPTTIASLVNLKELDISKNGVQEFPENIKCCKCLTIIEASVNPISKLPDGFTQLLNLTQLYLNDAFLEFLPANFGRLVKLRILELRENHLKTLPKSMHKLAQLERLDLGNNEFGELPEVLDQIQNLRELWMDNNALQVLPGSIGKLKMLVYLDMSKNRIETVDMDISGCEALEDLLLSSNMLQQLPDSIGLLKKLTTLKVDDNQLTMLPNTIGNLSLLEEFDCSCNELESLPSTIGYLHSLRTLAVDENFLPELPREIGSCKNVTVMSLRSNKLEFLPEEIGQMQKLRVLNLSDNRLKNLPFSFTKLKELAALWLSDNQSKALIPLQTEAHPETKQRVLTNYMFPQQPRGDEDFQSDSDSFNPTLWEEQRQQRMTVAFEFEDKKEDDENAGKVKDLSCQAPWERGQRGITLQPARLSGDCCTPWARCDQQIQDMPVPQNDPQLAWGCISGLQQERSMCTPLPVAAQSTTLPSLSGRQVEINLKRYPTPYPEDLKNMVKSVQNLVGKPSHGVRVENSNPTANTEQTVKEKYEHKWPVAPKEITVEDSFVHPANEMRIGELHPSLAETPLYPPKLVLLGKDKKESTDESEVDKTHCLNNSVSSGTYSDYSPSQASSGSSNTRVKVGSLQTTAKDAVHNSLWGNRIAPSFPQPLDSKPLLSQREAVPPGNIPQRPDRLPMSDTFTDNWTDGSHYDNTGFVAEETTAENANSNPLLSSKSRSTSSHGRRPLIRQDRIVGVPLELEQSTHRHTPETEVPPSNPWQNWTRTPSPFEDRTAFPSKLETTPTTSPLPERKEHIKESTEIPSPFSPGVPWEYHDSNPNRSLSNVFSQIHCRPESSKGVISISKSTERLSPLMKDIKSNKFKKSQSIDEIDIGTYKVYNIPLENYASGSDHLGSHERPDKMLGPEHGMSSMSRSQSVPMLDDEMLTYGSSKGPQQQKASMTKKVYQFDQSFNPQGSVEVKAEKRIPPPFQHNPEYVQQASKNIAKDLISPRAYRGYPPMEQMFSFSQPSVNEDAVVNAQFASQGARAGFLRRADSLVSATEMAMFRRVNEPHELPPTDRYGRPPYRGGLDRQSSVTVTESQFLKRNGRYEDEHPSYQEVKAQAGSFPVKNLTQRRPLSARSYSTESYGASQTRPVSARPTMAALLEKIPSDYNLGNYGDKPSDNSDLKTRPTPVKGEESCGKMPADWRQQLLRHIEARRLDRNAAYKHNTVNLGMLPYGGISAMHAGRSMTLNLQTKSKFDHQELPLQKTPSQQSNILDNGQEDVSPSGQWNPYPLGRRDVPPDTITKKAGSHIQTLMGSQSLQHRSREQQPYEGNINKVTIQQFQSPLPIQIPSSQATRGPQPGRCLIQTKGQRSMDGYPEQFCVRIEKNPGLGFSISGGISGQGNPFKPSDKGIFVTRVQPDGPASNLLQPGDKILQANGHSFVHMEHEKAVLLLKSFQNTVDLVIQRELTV
inactive: [1] 0.069 | [8] 0.079 | [3] 0.251 | [4] 0.058 | [5] -0.103 | [6] 0.026 | [7] -0.016

LYN isoform 2 (UniProt P07948)
UniProt P07948, sequence (P07948 whole entry, looked up): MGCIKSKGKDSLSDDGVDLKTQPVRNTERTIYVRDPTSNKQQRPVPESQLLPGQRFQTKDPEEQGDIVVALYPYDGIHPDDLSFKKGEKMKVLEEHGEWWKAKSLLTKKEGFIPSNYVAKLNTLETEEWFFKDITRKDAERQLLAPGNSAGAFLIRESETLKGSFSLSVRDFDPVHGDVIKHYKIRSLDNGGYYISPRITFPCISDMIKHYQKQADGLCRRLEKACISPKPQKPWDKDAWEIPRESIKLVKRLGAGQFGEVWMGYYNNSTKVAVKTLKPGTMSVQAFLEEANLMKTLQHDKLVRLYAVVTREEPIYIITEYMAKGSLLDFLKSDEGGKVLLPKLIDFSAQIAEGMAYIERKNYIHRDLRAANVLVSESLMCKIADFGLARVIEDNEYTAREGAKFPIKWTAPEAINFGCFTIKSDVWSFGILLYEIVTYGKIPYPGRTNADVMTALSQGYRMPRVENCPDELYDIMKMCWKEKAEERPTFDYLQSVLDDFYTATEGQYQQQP
inactive: [1] 0.138 | [8] -0.153 | [2] 0.175 | [4] 0.014 | [5] -0.063 | [6] 0.301 | [9] 0.229 | [10] 0.054
